Assay results published in PubChem BioAssay (NCI).
Where “and” joins values, the source holds several entries; their conditions need not be identical. Equal values may be shown once. Compounds without any hit were thinned out: in the full panel of roughly 83,000, 20% have a hit.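 Percent growth is the endpoint: 0 to 100 indicates growth inhibition (40 means 60% inhibition), 0 means no net growth, and negative values indicate cell death.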 Calls of active or inactive are those of the source. The calls were made as follows: active = growth percent below 10; inactive = the rest.

Experiments:
Assay in all cases: NCI-60 one-dose screen, 48 h (100 = growth as untreated, 0 = no growth, -100 = all killed)
HCT-15 colon = details: 10 µM unless noted
HT29 colon = details: 10 µM unless noted
SNB-75 CNS = details: 10 µM unless noted
SNB-19 CNS = details: 10 µM unless noted
U251 CNS = details: 10 µM unless noted
PC-3 prostate = details: 10 µM unless noted
SK-MEL-5 melanoma = details: 10 µM unless noted
UACC-62 melanoma = details: 10 µM unless noted
LOX IMVI melanoma = details: 10 µM unless noted
SK-MEL-2 melanoma = details: 10 µM unless noted
EKVX NSCLC = details: 10 µM
SN12C renal = details: 10 µM unless noted
UO-31 renal = details: 10 µM unless noted
TK-10 renal = details: 10 µM unless noted
CAKI-1 renal = details: 10 µM unless noted
A498 renal = details: 10 µM unless noted
CCRF-CEM leukemia = details: 10 µM
MOLT-4 leukemia = details: 10 µM unless noted
SK-MEL-28 melanoma = details: 10 µM unless noted
ACHN renal = details: 10 µM unless noted

| Structure (SMILES) | growth (HCT-15 colon) | growth (HT29 colon) | growth (SNB-75 CNS) | growth (SNB-19 CNS) | growth (U251 CNS) | growth (PC-3 prostate) | growth (SK-MEL-5 melanoma) | growth (UACC-62 melanoma) | growth (LOX IMVI melanoma) | growth (SK-MEL-2 melanoma) | growth (EKVX NSCLC) | growth (SN12C renal) | growth (UO-31 renal) | growth (TK-10 renal) | growth (CAKI-1 renal) | growth (A498 renal) | growth (CCRF-CEM leukemia) | growth (MOLT-4 leukemia) | growth (SK-MEL-28 melanoma) | growth (ACHN renal) |
| --- | --- | --- | --- | --- | --- | --- | --- | --- | --- | --- | --- | --- | --- | --- | --- | --- | --- | --- | --- | --- |
| CC(=O)Nc1ccc(S(N)(=O)=O)cc1 | 107% (inactive) and 93.5% (inactive) | 106% (inactive) and 96.8% (inactive) | 107% (inactive) and 92.5% (inactive) | 98.3% (inactive) and 107% (inactive) | 93% (inactive) and 96.2% (inactive) | 81.2% (inactive) and 99.1% (inactive) | 93.2% (inactive) and 101% (inactive) | 99.8% (inactive) | 98% (inactive) and 92.1% (inactive) | 109% (inactive) and 110% (inactive) | 102% (inactive) | 97.5% (inactive) and 102% (inactive) | 95.8% (inactive) and 84.3% (inactive) | 101% (inactive) | 108% (inactive) and 93.2% (inactive) | 85.8% (inactive) and 101% (inactive) | 93.2% (inactive) and 100% (inactive) | 103% (inactive) and 98.8% (inactive) | – | – |
| N#CC(C#N)N=Nc1cc(Cl)ccc1Cl | 101% (inactive) | 101% (inactive) | 74.8% (inactive) | 93.6% (inactive) | 96.6% (inactive) | 106% (inactive) | 106% (inactive) | 99.1% (inactive) | 109% (inactive) | 85.6% (inactive) | – | 103% (inactive) | – | 105% (inactive) | – | 110% (inactive) | 94.7% (inactive) | 92.4% (inactive) | 109% (inactive) | – |
| Cc1cc(-c2ccc(N=Nc3ccc4c(S(=O)(=O)O)cc(S(=O)(=O)O)c(N)c4c3O)c(C)c2)ccc1N=Nc1ccc2c(S(=O)(=O)O)cc(S(=O)(=O)O)c(N)c2c1O | 96.6% (inactive) | 83.6% (inactive) | 112% (inactive) | 111% (inactive) | 97.6% (inactive) | 81.9% (inactive) | 94.1% (inactive) | 77.3% (inactive) | 96.9% (inactive) | 112% (inactive) | – | 99.1% (inactive) | 74.1% (inactive) | 112% (inactive) | 86.9% (inactive) | 103% (inactive) | 85.7% (inactive) | – | 120% (inactive) | 91.6% (inactive) |
| CCCCOc1ccc(Nc2cc(Cl)ccc2C(=O)O)cn1 | 104% (inactive) and 89.1% (inactive) | 115% (inactive) | 98.7% (inactive) and 115% (inactive) | 96.6% (inactive) and 106% (inactive) | 98.1% (inactive) and 96.9% (inactive) | 93.6% (inactive) | 99.4% (inactive) and 102% (inactive) | 97.9% (inactive) and 98.1% (inactive) | 107% (inactive) and 90.5% (inactive) | 79.3% (inactive) and 112% (inactive) | – | 94.2% (inactive) and 104% (inactive) | 6.77% (active) and 86.2% (inactive) | 112% (inactive) and 121% (inactive) | 97.7% (inactive) and 94.4% (inactive) | 102% (inactive) | 82.3% (inactive) and 95% (inactive) | 94.6% (inactive) and 108% (inactive) | – | 106% (inactive) and 89.9% (inactive) |
| ClCCOCCOc1ccc(C2CCCCC2)cc1 | 105% (inactive) | 106% (inactive) | 98.2% (inactive) | 98.4% (inactive) | 89.7% (inactive) | 101% (inactive) | 98.8% (inactive) | 98.6% (inactive) | 107% (inactive) | 102% (inactive) | – | 96.3% (inactive) | 99.5% (inactive) | 108% (inactive) | 97.3% (inactive) | 73.1% (inactive) | 107% (inactive) | 120% (inactive) | – | – |
| Cn1cnc([N+](=O)[O-])c1Sc1ncn[nH]1 | 107% (inactive) | 104% (inactive) | 85.6% (inactive) | 111% (inactive) | 108% (inactive) | – | 104% (inactive) | 108% (inactive) | 93.1% (inactive) | – | – | 101% (inactive) | 82.9% (inactive) | 106% (inactive) | 68.4% (inactive) | 117% (inactive) | – | 121% (inactive) | 104% (inactive) | 110% (inactive) |
| COc1cc(C(O)C2C(=O)OCC2C2(c3ccc4c(c3)OCO4)SCCCS2)cc(OC)c1OC (stereo not given) | 96.6% (inactive) | 102% (inactive) | – | 96.4% (inactive) | 100% (inactive) | 84.1% (inactive) | 99.1% (inactive) | 87.5% (inactive) | 92.1% (inactive) | 95.6% (inactive) | – | 101% (inactive) | 93.2% (inactive) | 98.2% (inactive) | 93.8% (inactive) | 84.4% (inactive) | 98.2% (inactive) | 94% (inactive) | – | 103% (inactive) |
| CC(=O)OC(C)C(=O)NCC(C)O (stereo not given) | 100% (inactive) | 110% (inactive) | 93.2% (inactive) | 110% (inactive) | – | 96.6% (inactive) | – | 122% (inactive) | 101% (inactive) | 110% (inactive) | – | 106% (inactive) | 82.4% (inactive) | 113% (inactive) | 108% (inactive) | 98.2% (inactive) | 98.9% (inactive) | 98.1% (inactive) | 105% (inactive) | 102% (inactive) |
| O=C(O)CCCl | – | 108% (inactive) | 97.9% (inactive) | 104% (inactive) | 101% (inactive) | 96.8% (inactive) | 99.2% (inactive) | 110% (inactive) | 104% (inactive) | 123% (inactive) | – | 107% (inactive) | 97% (inactive) | 107% (inactive) | 102% (inactive) | 99.1% (inactive) | 93% (inactive) | 109% (inactive) | – | 101% (inactive) |
| CC(C)NC(=O)N/C=C(\C#N)C(N)=O | 101% (inactive) | 107% (inactive) | 83.2% (inactive) | 110% (inactive) | 114% (inactive) | 94.9% (inactive) | 101% (inactive) | 101% (inactive) | 97.2% (inactive) | 101% (inactive) | – | 99.1% (inactive) | 87.8% (inactive) | 99.7% (inactive) | 81.5% (inactive) | 112% (inactive) | 114% (inactive) | 106% (inactive) | – | – |
| CCCCCCCCCCCCCCCCC(C(=O)O)C(O)(CC(=O)O)C(=O)O (stereo not given) | 105% (inactive) and 66.4% (inactive) | 93.9% (inactive) and -31.8% (active) | 98.8% (inactive) and -58.3% (active) | 110% (inactive) and 15% (inactive) | 101% (inactive) and 8.93% (active) | 110% (inactive) and 19.8% (inactive) | 107% (inactive) | 108% (inactive) and -70.3% (active) | 106% (inactive) and 0.982% (active) | 95.4% (inactive) and -42.9% (active) | – | 110% (inactive) and 17.4% (inactive) | 98.7% (inactive) and 59.3% (inactive) | 94.1% (inactive) and 34% (inactive) | 103% (inactive) and 74.9% (inactive) | 113% (inactive) | 2.43% (active) | 90.3% (inactive) and 1.35% (active) | – | – |
| CCCCCCCCCCNC(=O)CI | 14% (inactive) | -54.9% (active) | -30.7% (active) | 89.2% (inactive) | 14.3% (inactive) | -39.8% (active) | 3.04% (active) | 59.4% (inactive) | -73.2% (active) | -50.1% (active) | – | 33.9% (inactive) | -90.1% (active) | 15.5% (inactive) | -93.5% (active) | 111% (inactive) | -47.1% (active) | -28.9% (active) | – | -93.7% (active) |
| c1ccc2c(c1)OC1OC2Oc2ccccc21 | 98.1% (inactive) | 95.6% (inactive) | 90% (inactive) | 97.6% (inactive) | 102% (inactive) | 91.6% (inactive) | 103% (inactive) | 92.5% (inactive) | 91.1% (inactive) | 87.7% (inactive) | – | 98.9% (inactive) | 90.1% (inactive) | 97.6% (inactive) | 113% (inactive) | 117% (inactive) | 97.6% (inactive) | 95.4% (inactive) | – | 101% (inactive) |
| OCC1OC(O)C(O)C(O)C1O (stereo not given) | 97.2% (inactive) | 92.5% (inactive) | – | 107% (inactive) | 113% (inactive) | 92.2% (inactive) | 110% (inactive) | 117% (inactive) | 100% (inactive) | 115% (inactive) | – | 103% (inactive) | 97.4% (inactive) | 100% (inactive) | 89% (inactive) | 105% (inactive) | 92.3% (inactive) | 96.6% (inactive) | – | – |
| COc1ccc(Nc2ccc3ccccc3c2)cc1 | 78.2% (inactive) | 64.9% (inactive) | 64.3% (inactive) | 79.5% (inactive) | – | 71.5% (inactive) | 73.8% (inactive) | 62.1% (inactive) | 74.2% (inactive) | 67.2% (inactive) | – | 76.9% (inactive) | – | 77.2% (inactive) | 52.3% (inactive) | 52.8% (inactive) | 56.9% (inactive) | 71.5% (inactive) | – | – |
